Assay outcomes from PubChem.
Only some compounds are listed: those with a hit (about 3.6% of all), similar ones and a draw of the others.
D1 potentiator: Potentiators of Human D1 Dopamine Receptor: qHTS | actives 0.036% (n = 360,000) | HEK293 TREx D1 cells, calcium flux, dopamine EC20 potentiation | potentiation, % at 10 µM | D(1A) dopamine receptor (Homo sapiens), P21728; in the data active means potentiation above about 30%; further: 0% is about no effect
TRHR enhancer: qHTS for Small Molecule Agonists and Allosteric Enhancers of Human TRH Receptor: Primary Screen for Enhancers | TRHR cells, fluo-8 calcium fluorescence, EC20 TRH enhancement | Thyrotropin-releasing hormone receptor (Homo sapiens), P34981 | actives 0.66% (n = 360,000) | enhancement, % at 2 µM; in the data active means enhancement above about 30%; further: 0% is about no effect
Target sequence (P34981 whole entry, looked up): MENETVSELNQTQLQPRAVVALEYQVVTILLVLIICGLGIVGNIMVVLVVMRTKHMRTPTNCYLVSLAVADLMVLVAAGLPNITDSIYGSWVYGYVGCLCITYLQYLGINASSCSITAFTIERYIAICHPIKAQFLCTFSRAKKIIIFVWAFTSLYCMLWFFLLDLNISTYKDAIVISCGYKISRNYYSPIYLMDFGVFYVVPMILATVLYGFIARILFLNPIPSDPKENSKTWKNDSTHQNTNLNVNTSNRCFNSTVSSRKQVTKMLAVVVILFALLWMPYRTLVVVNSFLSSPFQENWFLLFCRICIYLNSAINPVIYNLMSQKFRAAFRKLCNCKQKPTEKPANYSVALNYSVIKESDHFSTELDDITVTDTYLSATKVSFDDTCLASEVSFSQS
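TRHR-expressing cells loaded with fluo-8 calcium dye were read kinetically (ex 480/em 530) during compound addition, then stimulated with an EC20 of TRH (10 nM final). Enhancement of the Gq-mediated intracellular calcium response was scored.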
TRHR ag: qHTS for Small Molecule Agonists and Allosteric Enhancers of Human TRH Receptor: Primary Screen for Agonists | Thyrotropin-releasing hormone receptor (Homo sapiens), P34981 | TRHR cells, calcium flux fluo-8, FDSS agonist mode | activation, % at 2 µM | actives 0.18% (n = 360,000); further: 0% is about no effect
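Fluo-8-loaded TRHR cells; 10 s baseline, compound added, kinetic Ca2+ fluorescence read 1/s, agonist mode.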
D1 ag: Allosteric Agonists of the Human D1 Dopamine Receptor: qHTS | D(1A) dopamine receptor (Homo sapiens), P21728 | actives 1% (n = 360,000) | HEK293 T-REx D1 cells, calcium flux, agonist mode | activation, % at 2 µM | AID 504660, 2011; further: 0% is about no effect
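Tetracycline-induced HEK293 TREx D1 cells, force-coupled to calcium signalling, were dye-loaded with a no-wash calcium kit. Compound was pin-added after a 10 s baseline. Fluorescence was read kinetically at 1 cycle/s for 180 s, with calcium rises flagged as agonism.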
D1 antag: Antagonist of Human D 1 Dopamine Receptor: qHTS; D(1A) dopamine receptor (Homo sapiens), P21728; HEK293 TREx D1 cells, calcium flux, dopamine EC80; stronger effect = lower value; activity change, negative = inhibition, % at 10 µM; actives 3.2% (n = 360,000); in the data active means activity change below about -30%; further: on the % scale 0 is the no-effect control and ±100 the full control effect
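Calcium flux readout: force-coupled, inducible Hek293 Trex D1 line, cells induced overnight at 30 C with tetracycline, dye-loaded 30–90 min at RT. Antagonism scored against EC80 dopamine challenge given 180 s after compound.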
LDHA inh: qHTS assay for inhibitors of human lactate dehydrogenase. L-lactate dehydrogenase A chain (Homo sapiens), P00338. purified LDHA, NADH/diaphorase-resazurin fluorescence; stronger effect = lower value. activity change, % (values are at about 110 or 230 µM). actives 0.15% (n = 480,000). AID 1347041, 2019; in the data active means activity change below about -30%;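 further: plate controls were DMSO wells for no effect and wells without enzyme for full effect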
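Human LDH5 (2 nM) was incubated with 0.06 mM NADH and 0.2 mM pyruvate for 5 min at room temperature in Tris pH 7.4. Remaining NADH was coupled through diaphorase/resazurin, and resorufin fluorescence was read at 0 and 20 min.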
An asterisk follows results filed as active; nt = no result given; ! = not active in a repeat. Unless noted, no stated cut-off is given here; in the data, active means activation above about 30%; inactive means the rest.

SMILES	D1 potentiator	TRHR enhancer	TRHR ag	D1 ag	D1 antag	LDHA inh
CCOc1ccc(-c2oc3ccc(C)cc3c(=O)c2O)cc1	-3	-10	4	37*	-10	-3
COc1cc(/C=N/NC(=O)CNC(=O)/C=C/c2ccco2)cc(OC)c1OC	-3	31*	0	3	2	-3
Cn1c(=O)c2c(ncn2CC(=O)Nc2ccc(F)c([N+](=O)[O-])c2)n(C)c1=O	nt	nt	nt	nt	nt	-1
O=C1/C(=C/c2cccc(Cl)c2Cl)C(c2ccccc2)Oc2ccccc21 (stereo not drawn)	nt	nt	nt	nt	nt	-3
NS(=O)(=O)c1ccc(N/N=C/c2ccc(Cl)c(Cl)c2)c([N+](=O)[O-])c1	nt	nt	nt	nt	nt	7
CC1=CCC2C(C)(C)CCCC2(C)C1CC/C(C)=C/CC/C(C)=N/O (stereo not drawn)	nt	nt	nt	nt	nt	4
Cc1nnc(SCC(=O)Nc2ccc(OC(F)F)c(Cl)c2)n(N)c1=O	nt	nt	nt	nt	nt	-36*
O=C(CN(c1ccccn1)S(=O)(=O)c1ccc(F)cc1)Nc1ccccc1	-5	-8	0	0	6	-1
CCN(CC)c1ccc2c(c1)OC(N)=C(C#N)C2c1cccnc1 (stereo not drawn)	-4	-3	23	86*	10	9
O=C(c1cccc2ccccc12)C1CCCN(C(=O)CCN2CCCO2)C1 (stereo not drawn)	-8	38*	-1	6	-8	-3
CC(=O)c1cccc(OCCN2C(=O)NC(C)(C)C2=O)c1	1	-6	0	0	-30*	-8
Cc1ccc(C)c(NC(=O)c2ccc(CN3CC(=O)N4CCCCC4C3=O)cc2)c1 (stereo not drawn)	0	17	0	0	15	8
COc1cc(CCCN2C(=O)C(=O)NC[C@@H]2c2ccccc2)cc(OC)c1OC	-5	5	0	1	-1	1
C/C=C/C=C/C(=O)Nc1sccc1C#N	nt	nt	nt	nt	nt	-4
O=C(NCc1ccncc1)C(=O)N1CCN(C(=O)c2cc3ccccc3[nH]2)CC1	nt	nt	nt	nt	nt	-11
O=C(NCC#Cc1ccccc1)c1ccc2nccnc2c1	nt	nt	nt	nt	nt	-6
COC1=CC(=Cc2c(N)n3nc(CC(=O)N4CCCCC4)sc3nc2=O)C=C(OC)C1=O	1	22	138*	62*	9	9
O=C(Nc1ccc(OCc2ccccc2)cc1)C(Sc1ccccc1)c1ccccc1 (stereo not drawn)	nt	nt	nt	nt	nt	-4
Cc1cc(C)c(C)c(S(=O)(=O)Nc2cccc(-n3cnnn3)c2)c1C	-5	6	0	7	-33*	-2
Cc1cccc(NC(=O)CN(C)C(=O)c2ccc3c(c2)nnn3C)c1	nt	nt	nt	nt	nt	-11
CC(C)(C)NS(=O)(=O)c1ccc(OCC(=O)Nc2ccc3c(c2)OCCO3)cc1	-7	-1	0	4	-30*	-4
CCOC(=O)c1sc2ccccc2c1NC(=O)c1coc2ccccc2c1=O	1	37*	0	1	-6	-8
CC(=O)N1CCc2c(sc3c2c(=O)n(-c2ccccc2C)c(=O)n3CC(=O)Nc2ccccc2)C1	-2	48*	0	0	3	-3
O=C(COC(=O)C12CC3CC(CC(O)(C3)C1)C2)NCCc1ccc(Cl)cc1	-14	-8	0	1	-40*	-4
CCOC(=O)C1CCN(C(=O)c2ccc(N3CCCC3=O)cc2)CC1	-3	34*	3	3	5	-4
SMILES	D1 potentiator	TRHR enhancer	TRHR ag	D1 ag	D1 antag	LDHA inh
Cc1ccc(NC(=O)C2CSC3(C)CCC(=O)N23)cc1S(=O)(=O)N1CCOCC1 (stereo not drawn)	nt	9	0	7	2	-1
O=C(CCc1nc2ccccc2[nH]c1=O)OCc1ccc(S(=O)(=O)N2CCOCC2)cc1	1	36*	0	1	-7	-3
O=C(O)COn1c(-c2ccccc2)nc2ccc(Cl)cc21	-4	-4	0	1	-8	-9
O=C(Nc1ccc(F)cc1)c1nc(S(=O)(=O)Cc2ccc(F)cc2)ncc1Cl	nt	nt	nt	nt	nt	-11
CCCOc1ccc(C(CC(=O)O)NC(=O)c2ccccc2F)cc1 (stereo not drawn)	nt	nt	nt	nt	nt	2
COc1ccc(CNC(=O)CCSc2ccc(F)cc2)cc1OC	-4	0	0	2	-40*	-5
O=C(CCc1nc(-c2ccncc2)no1)Nc1ccc(N2CCOCC2)cc1	nt	nt	nt	nt	nt	2
COCCCNCCCCOc1ccccc1-c1ccccc1	-8	4	0	15	-37*	-17
CCCCCc1ccc(OCCCC[n+]2ccccc2)c(CCCCC)c1	0	0	1	96*	-24	0
CCC(=O)NC(/C=C/c1ccccc1)c1cc([N+](=O)[O-])c2cccnc2c1O (stereo not drawn)	-6	32*	0	2	-2	nt
COc1cccc(CN(C)CC2CCCN(CCc3ccccc3C)C2)c1 (stereo not drawn)	-3	-6	0	4	-63*	-5
CC1CCCCN1C(=O)CSc1n[nH]c(-c2ccccc2)n1 (stereo not drawn)	3	-4	0	1	-31*	2
C=CCOc1c(Br)cc(CNCCCN2CCOCC2)cc1OC	-5	-5	2	7	-2	1
Cc1ccc(-n2nc(C)c3c(C(=O)O)cc(C)nc32)cc1	-5	4	0	0	-50*	-3
CNC(=O)c1c(NC(=O)c2ccc(S(=O)(=O)N3CCCc4ccccc43)cc2)sc2c1CCN(C)C2	-12	34*	18	19	-57*	-2
CN(c1ccccc1)S(=O)(=O)c1nnc(NC(=O)C2CCCCC2)s1	-5	-1	0	7	-37*!	-6
COc1ccc(C(C)=O)cc1CSc1ccc(S(=O)(=O)N2CCCCC2)cn1	1	2	0	3	-44*	0
Cc1c(C)c2ccc(OCC(=O)N3CC[C@@]4(O)CCCC[C@H]4C3)cc2oc1=O	1	5	0	2	-11	-2
COc1ccc(OC)c(CN(CCN2CCOCC2)C(=O)Nc2ccccc2)c1	3	0	0	1	7	-5
Cc1ccc(Oc2ncccc2C(=O)NCC(=O)O)cc1	-13	5	1	3	-88*	-9
O=C(COn1nnc2ccc(Cl)cc21)NCc1ccccc1	-9	0	0	1	-34*	-12
Fc1ccc2[nH]c3c(NCc4ccccc4)ncnc3c2c1	-10	-3	8	26	-40*	-14
COc1ccc(/C=C(/C#N)c2nc3ccccc3[nH]2)c2ccccc12	nt	nt	nt	nt	nt	31
